Assay results as given in PubChem BioAssay AID1259324 (C. David Weaver Laboratory, Vanderbilt University, 2017).
Among all 34,000 compounds or so, fewer than 10 were called active.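 How the source made its calls: active means primary screen hit, no activity in plain HEK293 cells, and in GIRK2-only cells above 5% efficacy rising with concentration; inactive means the rest, including fluorescent compounds.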 A selection follows.

Biological target: G protein-activated inward rectifier potassium channel 2 (Homo sapiens) (UniProt P48051)
Assay: GIRK2 activation atop partial GPCR stimulation – cell-based, HEK293, thallium flux, summary (AID 1259324)
Details: HEK293 GIRK2/NPY4 cells, thallium flux fluorescence

Chain of G protein-activated inward rectifier potassium channel 2 (Homo sapiens) (P48051 whole entry, looked up): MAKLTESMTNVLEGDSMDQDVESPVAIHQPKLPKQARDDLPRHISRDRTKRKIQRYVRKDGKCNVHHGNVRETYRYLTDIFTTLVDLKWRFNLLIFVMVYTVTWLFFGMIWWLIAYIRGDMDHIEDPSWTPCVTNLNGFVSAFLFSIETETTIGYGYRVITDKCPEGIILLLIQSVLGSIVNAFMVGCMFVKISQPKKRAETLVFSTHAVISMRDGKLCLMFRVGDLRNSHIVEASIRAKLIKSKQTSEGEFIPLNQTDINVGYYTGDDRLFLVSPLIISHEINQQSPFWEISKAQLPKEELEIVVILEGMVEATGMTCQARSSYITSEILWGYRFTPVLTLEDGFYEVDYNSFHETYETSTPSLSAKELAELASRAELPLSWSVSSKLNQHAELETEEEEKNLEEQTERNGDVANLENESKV

outcome, inactive:
CON(C)C(=O)C1CN(C(=O)c2cccs2)C1
COc1cn(CC(=O)Nc2ccc3c(c2)OCO3)c(CSc2ncccn2)cc1=O
CCOC(=O)C1CCN(C(=O)c2csc(Nc3ccccc3)n2)CC1
COc1ccc(CC(=O)NCCOc2ccc(F)cc2)cc1OC
CCOc1ccc2nc(NC(=O)c3ccc(S(=O)(=O)N(C)C)o3)sc2c1
O=c1[nH]c(SCc2nc(-c3cccc(C(F)(F)F)c3)no2)nc2ccsc12
COc1cc(N2CCN(S(C)(=O)=O)CC2)nc(OC)n1
CCC(CO)NC(=O)C(=O)Nc1c2c(nn1-c1ccccc1)CS(=O)(=O)C2 (configuration not stated)
CN1CCN(C(CNS(=O)(=O)c2ccc(C(C)(C)C)cc2)c2cccn2C)CC1 (configuration not stated)
COc1cccc(-n2nnnc2SCC(=O)Nc2ccccc2Cl)c1
COc1ccc(Cc2nnc(Nc3cc(C)ccc3C)[nH]c2=O)cc1
Cc1cc(=O)n(CC(=O)Nc2ccncc2)cn1
CCCCOc1ccc(C(=O)Nc2ccc3c(c2)CCC(=O)N3CCC)cc1
COc1cccc(C(=O)NCC2COC3(CCCCC3)O2)c1OC (configuration not stated)
NC(=O)C1CCN(c2oc(-c3ccco3)nc2S(=O)(=O)c2ccc(Cl)cc2)CC1
Cc1nnc(NC(=O)CCn2cnc3c(cnn3-c3ccc(F)cc3)c2=O)s1
O=C(NCC(=O)N1CCOC(c2ccccc2)C1)C(=O)NCc1ccccc1Cl (configuration not stated)
O=C(NCCc1ccc(F)cc1)c1cc(=O)c(OCc2ccccc2)co1 inactive; active
NC(=O)C1Cc2ccccc2N1C(=O)Nc1ccc2c(c1)OCO2 (configuration not stated)
CCc1nnc(NC(=O)c2nnn(-c3ccc(Cl)cc3)c2C)s1
COc1ccc(NC(=O)C2CCCCC2)cc1N1CCCCC1=O
COCCNC(=O)c1ccc(Oc2c(C)oc3cc(OC)ccc3c2=O)cc1
CN(C(=O)c1cccc(F)c1)C1(C)CCS(=O)(=O)C1 (configuration not stated)
Cc1cn2c3c(=O)n(C)c(=O)n(C)c3nc2n1CC(=O)c1ccc(Cl)cc1
Cc1cccc(NC(=O)c2ccc3nn(CC(=O)Nc4ccc(C)c(F)c4)c(=O)n3c2)c1
Cc1cccc(CC(=O)NCC2(c3cccs3)CCCC2)c1
CS(=O)(=O)N1CCC(CNC(=O)c2ccc(F)c(F)c2)CC1
O=C(NCCCN1CCCC1=O)C(=O)Nc1c2c(nn1-c1cccc(Cl)c1)CSC2
COc1ccc(S(=O)(=O)NCC(c2ccc(C)cc2)N2CCN(C)CC2)cc1OC (configuration not stated)
Cc1nc(-c2cccs2)c(CCC(=O)N(C)C2CCS(=O)(=O)C2)s1 (configuration not stated)
CNc1nn(CC(=O)Nc2ccc(C(C)=O)cc2)c(N)c1-c1nc(-c2ccc(C)cc2)no1
Cc1cc(-c2nnc(NC(=O)c3cccc(Oc4ccccc4)c3)o2)n(C)n1 inactive; active
COCC(C)(O)CNC(=O)Cc1cccc(C)c1 (configuration not stated)
CN1CCOc2ccc(NC(=O)C3(c4ccc(F)cc4)CC3)cc2C1=O
O=c1oc(-c2ccncc2)nc2c(Cl)cccc12
O=C(Cn1nc(C2CC2)c2cnn(-c3ccc(F)cc3)c2c1=O)N1CCOCC1
COC(=O)c1ccc(C(=O)NCCCC(=O)Nc2cccc3cccnc23)cc1
CN(C)C(=O)C(NC(=O)OC(C)(C)C)c1ccccc1Cl (configuration not stated)
CC(C)S(=O)(=O)c1ccc(CC(=O)NCc2n[nH]c(=O)c3ccccc23)cc1
O=C(c1ccc(N2CCCC2)nn1)N1CCN(C(=O)c2ccco2)CC1
O=C(c1ccc2c(c1)OCO2)N(Cc1ccsc1)Cc1ccccn1
CSc1nnc(CNC(=O)C23CC4CC(CC(C4)C2)C3)n1-c1ccccc1
Cc1ccc(S(=O)(=O)NCCNc2ccc(Nc3cccc(C)n3)nn2)c(C)c1
O=c1c2cn[nH]c2nc(SCc2nc(-c3ccccc3)no2)n1-c1ccccc1
O=C(Cc1cccc2ccccc12)NCCOc1ccc2c(c1)OCO2
Cc1cc(C)c2sc(N3CCN(C(=O)C4CCCN(S(C)(=O)=O)C4)CC3)nc2c1 (configuration not stated)
COc1cccc(C(=O)Nc2ccc(N3CCCC3=O)c(OC)c2)c1
Cc1ccc(NC(=S)NC(=O)c2ccc(F)cc2)nc1
Cc1cc(C)n(S(=O)(=O)c2cccc(S(C)(=O)=O)c2)n1
COc1ccc(-c2cc3c(=O)n(Cc4nc(-c5ccc(OC)cc5OC)no4)ccn3n2)cc1
CSc1ccccc1C(=O)Nc1nnc(-c2cc(C)nn2C)o1
Cn1c(=O)c2c(nc3n(CC(=O)O)c(-c4ccccc4)cn23)n(C)c1=O
COc1nn(C)cc1-c1nnc(SCC(=O)N2CCCc3ccccc32)n1C
Cc1cccc(CS(=O)(=O)NCC2(O)CCc3ccccc32)c1 (configuration not stated)
COC(=O)c1ccc(NC(=O)Cn2c(=O)n(C(C)C)c(=O)c3nscc32)cc1
NS(=O)(=O)c1ccc(NC(=O)c2ccc(=O)n(Cc3ccc(F)cc3)c2)cc1
CCOC(=O)Cc1csc(NC(=O)c2nc(-c3cnccn3)no2)n1
Cc1cccc(Nc2ccc(N3CCN(S(=O)(=O)c4cccs4)CC3)nn2)n1
COCCNC(=O)CCn1cnc2c(cnn2C(C)(C)C)c1=O
O=S(=O)(NCC#CCN1CCc2ccccc2C1)c1c(F)cccc1F
Cc1ccc(-c2ccc(=O)n(CCCC(=O)Nc3ccc(S(N)(=O)=O)cc3)n2)cc1
COc1cc(OC)cc(C(=O)N2CCc3cc(S(=O)(=O)NC4CCCC4)ccc32)c1
Cn1cccc1C(CNS(=O)(=O)c1ccc(F)cc1)N1CCOCC1 (configuration not stated)
Cn1cccc(C(=O)N2CCC(c3nnc(-c4ccco4)s3)CC2)c1=O
O=C(NCC1(c2cccs2)CCOCC1)Nc1cccc(C(F)(F)F)c1
CC(=O)c1ccc(S(=O)(=O)N2CCC(c3nnc(C4CC4)o3)CC2)cc1
COc1ccc(Cl)cc1N1CC(c2nc(-c3ccccc3C)no2)CC1=O (configuration not stated)
